Results as given in PubChem BioAssay (NCATS).
Inconclusive results are not listed. Activity calls are given as the source filed them. Calls come from the whole dose curve; as a rule, active = well fitted curve in the direction sought with a large enough effect; inconclusive = small, poorly fitted or top-dose-only effect, or another doubt; inactive = no such curve, though single readings can be large; an effect the other way counts as inactive or inconclusive.

What was measured:
HEK293T [1] = assay: qHTS assay to identify novel small-molecules to repurpose for Merkel cell carcinoma treatment (AID 1296009); conditions: MCC and control cell lines, CellTiter-Glo viability, 72 h; at 44.8 µM (top of the series) unless noted; note: nearly all actives have a fitted effect of over 60% in size
In short: (§1)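 Luminescence from CellTiter-Glo, read 10 min after addition at room temperature, reported viability following a 72 hr, 37 degree celsius treatment with NPC or MIPE compounds in titration; values normalized to plate controls.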

MCC-13 = assay: as above; conditions: MCC and control cell lines, CellTiter-Glo viability, 72 h; series mostly up to 46 µM
In short: as §1

MCC-26 = assay: as above; conditions: MCC and control cell lines, CellTiter-Glo viability, 72 h; series mostly up to 46 µM
In short: as §1

MKL-1 = assay: as above; conditions: MCC and control cell lines, CellTiter-Glo viability, 72 h; series mostly up to 46 µM
In short: as §1

MKL-2 = assay: as above; conditions: MCC and control cell lines, CellTiter-Glo viability, 72 h; series mostly up to 46 µM
In short: as §1

UISO = assay: as above; conditions: MCC and control cell lines, CellTiter-Glo viability, 72 h; series mostly up to 46 µM
In short: as §1

WaGa = assay: as above; conditions: MCC and control cell lines, CellTiter-Glo viability, 72 h; series mostly up to 46 µM
In short: as §1

C33A = assay: Primary qHTS to identify gynecologic anti-cancer compounds using libraries of approved drugs and bioactive compounds (AID 1345084); conditions: Gynecologic cancer cell panel viability, ATPlite luminescence, 48 h; series mostly up to 57.5 µM; note: nearly all actives have a fitted effect of over 55% in size
In short: (§2)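 Five-concentration response, 48 h; readout is ATP-driven luciferase luminescence.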

CAOV3 = assay: as above; conditions: Gynecologic cancer cell panel viability, ATPlite luminescence, 48 h; series mostly up to 57.5 µM
In short: as §2

Es-2 = assay: as above; conditions: Gynecologic cancer cell panel viability, ATPlite luminescence, 48 h; series mostly up to 57.5 µM
In short: as §2

HeLa = assay: as above; conditions: Gynecologic cancer cell panel viability, ATPlite luminescence, 48 h; series mostly up to 57.5 µM
In short: as §2

Hek293T [2] = assay: as above; conditions: Gynecologic cancer cell panel viability, ATPlite luminescence, 48 h, control line for the selectivity index; series mostly up to 57.5 µM
In short: as §2

JEG-3 = assay: as above; conditions: Gynecologic cancer cell panel viability, ATPlite luminescence, 48 h; series mostly up to 57.5 µM
In short: as §2

OV90 = assay: as above; conditions: Gynecologic cancer cell panel viability, ATPlite luminescence, 48 h; series mostly up to 57.5 µM
In short: as §2

PA-1 = assay: as above; conditions: Gynecologic cancer cell panel viability, ATPlite luminescence, 48 h; series mostly up to 57.5 µM
In short: as §2

SKOV3 = assay: as above; conditions: Gynecologic cancer cell panel viability, ATPlite luminescence, 48 h; series mostly up to 57.5 µM
In short: as §2

Tov-21-G = assay: as above; conditions: Gynecologic cancer cell panel viability, ATPlite luminescence, 48 h; series mostly up to 57.5 µM
In short: as §2

Tov112D = assay: as above; conditions: Gynecologic cancer cell panel viability, ATPlite luminescence, 48 h; series mostly up to 57.5 µM
In short: as §2

CASKI = assay: as above; conditions: Gynecologic cancer cell panel viability, ATPlite luminescence, 48 h; series mostly up to 57.5 µM
In short: as §2
% is set by controls: 0 for no effect and ±100 for the full control effect.

CCCOC(=O)c1ccc(N)cc1
inactive: outcome (HEK293T [1]) | outcome (MCC-13) | outcome (MCC-26) | outcome (MKL-1) | outcome (MKL-2) | outcome (UISO) | outcome (WaGa) | outcome (C33A) | outcome (CAOV3) | outcome (Es-2) | outcome (HeLa) | outcome (Hek293T [2]) | outcome (JEG-3) | Potency (OV90) | outcome (PA-1) | outcome (SKOV3) | outcome (Tov-21-G) | outcome (Tov112D)

CCCCCCCCCCOc1cc2c(=O)c(C(=O)OCC)c[nH]c2cc1OCC
inactive: outcome (HEK293T [1]) inactive [at 4.96 µM] | activity change, negative = cytotoxicity (MCC-13) 9.19% [at 4.84 µM] | activity change, negative = cytotoxicity (MCC-26) -1.97% [at 4.84 µM] | activity change, negative = cytotoxicity (MKL-1) -4.83% [at 4.84 µM] | activity change, negative = cytotoxicity (MKL-2) 10.7% [at 4.84 µM] | activity change, negative = cytotoxicity (UISO) 13.6% [at 4.84 µM] | activity change, negative = cytotoxicity (WaGa) -1.72% [at 4.84 µM] | activity change, negative = cytotoxicity (C33A) 1.85% [at 6.55 µM] | activity change, negative = cytotoxicity (CAOV3) 22.4% [at 6.55 µM] | activity change, negative = cytotoxicity (CASKI) 19.5% [at 6.55 µM] | activity change, negative = cytotoxicity (Es-2) -0.35% [at 6.55 µM] | activity change, negative = cytotoxicity (HeLa) -1.47% [at 6.55 µM] | activity change, negative = cytotoxicity (Hek293T [2]) 4.2% [at 6.55 µM] | activity change, negative = cytotoxicity (JEG-3) 6.94% [at 6.55 µM] | activity change, negative = cytotoxicity (OV90) -2.35% [at 6.55 µM] | activity change, negative = cytotoxicity (PA-1) -2.19% [at 6.55 µM] | activity change, negative = cytotoxicity (SKOV3) 0.739% [at 6.55 µM] | activity change, negative = cytotoxicity (Tov-21-G) 1.05% [at 6.55 µM] | activity change, negative = cytotoxicity (Tov112D) -6.94% [at 6.55 µM]

C/C=C1\[C@H]2C=C(C)C[C@]1(N)c1ccc(=O)[nH]c1C2
inactive: outcome (HEK293T [1]) | outcome (MCC-13) | outcome (MCC-26) | outcome (MKL-1) | outcome (MKL-2) | outcome (UISO) | outcome (WaGa) | outcome (C33A) | outcome (CAOV3) | outcome (CASKI) | outcome (Es-2) | outcome (HeLa) | outcome (Hek293T [2]) | outcome (JEG-3) | Potency (OV90) | outcome (PA-1) | outcome (Tov-21-G) | outcome (Tov112D)

OCCN1C[C@H](O)[C@@H](O)[C@H](O)[C@H]1CO
inactive: outcome (HEK293T [1]) | outcome (MCC-13) | outcome (MCC-26) | outcome (MKL-1) | outcome (MKL-2) | outcome (UISO) | outcome (WaGa) | outcome (C33A) | outcome (CAOV3) | outcome (CASKI) | outcome (Es-2) | outcome (HeLa) | outcome (Hek293T [2]) | outcome (JEG-3) | Potency (OV90) | outcome (PA-1) | outcome (SKOV3) | outcome (Tov-21-G) | outcome (Tov112D)

CC(=O)OCC(=O)[C@@]1(O)CC[C@H]2[C@@H]3CCC4=CC(=O)C=C[C@]4(C)[C@@]3(F)[C@@H](O)C[C@@]21C
inactive: outcome (HEK293T [1]) | outcome (MCC-13) | outcome (MCC-26) | outcome (MKL-1) | outcome (MKL-2) | outcome (UISO) | outcome (WaGa) | outcome (C33A) | outcome (CASKI) | outcome (Es-2) | outcome (HeLa) | outcome (Hek293T [2]) | outcome (JEG-3) | Potency (OV90) | outcome (PA-1) | outcome (Tov-21-G) | outcome (Tov112D)

Nc1ccc(S(=O)(=O)c2ccc(N)cc2)cc1
inactive: outcome (HEK293T [1]) | outcome (MCC-13) | outcome (MCC-26) | outcome (MKL-1) | outcome (MKL-2) | outcome (UISO) | outcome (WaGa) | outcome (C33A) | outcome (CAOV3) | outcome (CASKI) | outcome (Es-2) | outcome (HeLa) | outcome (Hek293T [2]) | outcome (JEG-3) | Potency (OV90) | outcome (Tov-21-G) | outcome (Tov112D)

CC(C)NC[C@@H](O)COc1ccc(CC(N)=O)cc1
inactive: outcome (HEK293T [1]) | outcome (MCC-13) | outcome (MCC-26) | outcome (MKL-1) | outcome (MKL-2) | outcome (UISO) | outcome (WaGa) | outcome (C33A) | outcome (CAOV3) | outcome (CASKI) | outcome (Es-2) | outcome (HeLa) | outcome (Hek293T [2]) | outcome (JEG-3) | Potency (OV90) | outcome (PA-1) | outcome (Tov-21-G) | outcome (Tov112D)

CCCCCCCCCCCCCCCCC(C(=O)O)C(O)(CC(=O)O)C(=O)O (stereo not drawn)
inactive: outcome (HEK293T [1]) | outcome (MCC-13) | outcome (MCC-26) | outcome (MKL-1) | outcome (MKL-2) | outcome (UISO) | outcome (WaGa) | outcome (C33A) | outcome (CAOV3) | outcome (CASKI) | outcome (Es-2) | outcome (HeLa) | outcome (JEG-3) | Potency (OV90) | outcome (PA-1) | outcome (SKOV3) | outcome (Tov-21-G) | outcome (Tov112D)

CCCCCCCCCCC(CO)CCCCCCCC (stereo not drawn)
inactive: outcome (HEK293T [1]) | outcome (MCC-13) | outcome (MCC-26) | outcome (MKL-1) | outcome (MKL-2) | outcome (UISO) | outcome (WaGa) | outcome (C33A) | outcome (CASKI) | outcome (Es-2) | outcome (HeLa) | outcome (Hek293T [2]) | outcome (JEG-3) | Potency (OV90) | outcome (PA-1) | outcome (SKOV3) | outcome (Tov-21-G) | outcome (Tov112D)

C[C@]1(Cn2ccnn2)[C@H](C(=O)O)N2C(=O)C[C@H]2S1(=O)=O
inactive: outcome (HEK293T [1]) | outcome (MCC-13) | outcome (MCC-26) | outcome (MKL-1) | outcome (MKL-2) | outcome (UISO) | outcome (WaGa) | outcome (C33A) | outcome (CAOV3) | outcome (CASKI) | outcome (Es-2) | outcome (HeLa) | outcome (Hek293T [2]) | outcome (JEG-3) | Potency (OV90) | outcome (PA-1) | outcome (SKOV3) | outcome (Tov-21-G) | outcome (Tov112D)

C[N+](C)(C)CC[N+]1(C)Cc2c(Cl)c(Cl)c(Cl)c(Cl)c2C1
inactive: outcome (HEK293T [1]) | outcome (MCC-13) | outcome (MCC-26) | outcome (MKL-1) | outcome (MKL-2) | outcome (UISO) | outcome (WaGa) | outcome (C33A) | outcome (CAOV3) | outcome (CASKI) | outcome (Es-2) | outcome (HeLa) | outcome (Hek293T [2]) | outcome (JEG-3) | Potency (OV90) | outcome (PA-1) | outcome (SKOV3) | outcome (Tov-21-G) | outcome (Tov112D)

CCCCCCCCCCCCCCCCN
inactive: outcome (HEK293T [1]) | outcome (MCC-13) | outcome (MCC-26) | outcome (MKL-1) | outcome (MKL-2) | outcome (UISO) | outcome (WaGa) | outcome (C33A) | outcome (CAOV3) | outcome (CASKI) | outcome (Es-2) | outcome (HeLa) | outcome (JEG-3) | Potency (OV90) | outcome (PA-1) | outcome (SKOV3) | outcome (Tov-21-G) | outcome (Tov112D)
